Compound activity: PubChem BioAssay, The Scripps Research Institute Molecular Screening Center
DAX1 inh-1 = inhibitors of human orphan nuclear receptor DAX1 (NR0B1); AID 504766; HEK293 Gal4-DAX1 luciferase reporter, luminescence; hit rate 0.99% among 340,000; P51843; inhibition, % at 6.75 µM;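 active means inhibition above the mean over all tested compounds plus 3 SD, cut at about 4.2% in these data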;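 further: inhibition shows as a rise in luminescence from relieved DAX1 repression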
Target sequence (P51843 207-470 limits assumed): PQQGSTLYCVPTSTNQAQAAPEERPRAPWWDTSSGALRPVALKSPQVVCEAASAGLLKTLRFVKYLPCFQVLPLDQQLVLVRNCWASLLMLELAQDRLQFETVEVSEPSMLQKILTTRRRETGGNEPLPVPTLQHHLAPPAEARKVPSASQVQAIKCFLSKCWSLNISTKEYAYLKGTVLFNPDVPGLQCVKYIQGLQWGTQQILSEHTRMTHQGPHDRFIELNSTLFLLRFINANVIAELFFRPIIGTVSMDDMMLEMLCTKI
hcDAF-12 act = activates DAF-12 receptor from parasite H. contortus; AID 652067; activation, % at 6.8 µM; HEK293 hcDAF-12 lit1-tk-luc reporter, luminescence; 0% DMSO, 100% Δ7-dafachronic acid; hit rate 1.4% among 370,000;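 active means activation above the mean of all tested compounds plus 3 SD, cut at about 5.5% in these data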
ssDAF12 agonist = activators of S. stercoralis DAF-12 nuclear receptor; HEK293 ssDAF-12/GRIP1 lit1-tk-luc reporter, luminescence; % of 3 µM dafachronic acid response; hit rate 1% among 370,000; activation, % at 6.8 µM;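 active means activation above the mean over all tested compounds plus 3 SD, cut at about 0.9% in these data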
hgDAF12 agonist = activates the H. glycines DAF-12 receptor ligand-binding domain; activation, % at 6.8 µM; hit rate 1.8% among 370,000; HEK293 GAL4-hgDAF12 UAS-luciferase reporter, agonist luminescence; normalized to butyrate control; AID 687014;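 active means activation above a cutoff set at the mean of all screened compounds plus 3 SD, cut at about 10% in these data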
DAX1 inh-2 = inhibitors of DAX1 repression of SF-1 activated StAR promoter; HEK293T StAR-luciferase reporter, SF-1/DAX-1 repression relief; inhibition, % at 6.8 µM; AID 652010; hit rate 1.1% among 370,000;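 active means inhibition above the mean over all tested compounds plus 3 SD, cut at about 3.6% in these data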;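 further: higher inhibition means more luminescence from relief of DAX-1 repression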
LXR ag = activates human LXR-beta, counter-screen for hcDAF-12 agonists | shares compounds with hcDAF-12 act | HEK293 Gal4-LXR tk-luc reporter, luminescence, 24 h; normalized: DMSO 0%, positive control 100% | activation, % at 6.8 µM | 3,400 tested, under 10 active | AID 743027;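 active means mean percent activation of the reporter above a cutoff set as the average over tested compounds plus their standard deviation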
hcDAF12 ag = hcDAF-12 agonism, confirmation assay; shares compounds with hcDAF-12 act; HEK293 hcDAF-12 lit1-tk-luc reporter, luminescence; % of Δ7-dafachronic acid response; activation, % at 6.8 µM; hit rate 61% among 3,400; AID 743032;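 active means mean activation across triplicate tests above the threshold derived from the earlier primary screen, cut at about 5.5% in these data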
Numbers stand for hits; . = inactive; / = no result shown. An excerpt weighted towards active compounds, which were near 4.1% of everything screened.

SMILES	DAX1 inh-1	hcDAF-12 act	ssDAF12 agonist	hgDAF12 agonist	DAX1 inh-2	LXR ag	hcDAF12 ag
CC(=O)N1CCc2c1cccc2S(=O)(=O)NC(CC(C)C)C(=O)Nc1ccccc1C (stereo not drawn)	/	.	.	.	.	/	/
NNc1nc2ccc(F)cc2s1	.	10.0	.	.	.	.	.
Cc1sc(NC(=O)c2cccs2)c(C(N)=O)c1C	.	8.5	.	.	.	.	6.2
Cc1cccc(Nc2n[nH]c(=S)s2)c1C	.	.	.	.	.	/	/
CC(=O)Nc1sc2c(c1-c1nc3ccccc3s1)CN(C(C)C)CC2	.	14	2.5	11	.	.	17
COc1ccc(-c2cc3ccccc3n2CC(O)Cn2nc(C)cc2C)cc1 (stereo not drawn)	.	.	.	.	.	/	/
CC(CC(=O)N1CCc2ccccc21)n1cccn1 (stereo not drawn)	.	10.6	.	.	.	.	5.7
CCOC(=O)c1cccc(NC(=O)/C=C/c2ccc3c(c2)OCO3)c1	.	.	.	.	.	/	/
C=CCN1C(=O)[C@H](CC(=O)NCc2ccccc2)[C@@]2(C(=O)OCC)CCCC=C12	/	.	.	.	.	/	/
O=C1C=CC(=O)N1c1ccc(Nc2ccccc2)cc1	.	.	.	.	.	/	/
COC(=O)c1cc2c(c3c4ccccc4n(S(=O)(=O)c4ccc(OC)cc4)c13)C(=O)N(C)C2	/	.	.	.	.	/	/
CC(/C=N/N1CCN(c2ccccn2)CC1)=C\c1ccccc1	.	6.7	.	.	.	.	.
COc1cc(CC(=O)O)c([N+](=O)[O-])cc1OC	.	.	.	.	.	/	/
COc1ccccc1NC(=O)CSCc1nc2ccccc2[nH]1	.	7.0	.	.	.	.	.
Brc1cccc(-c2nnc(-c3ccccc3)o2)c1	.	10.9	1.6	10.4	3.9	.	11.2
O=C(NC1CCCCCC1)c1ccc(OCC2CCCO2)cc1 (stereo not drawn)	.	9.8	.	.	.	.	.
Cc1csc(NC(=O)c2cc3c(s2)CCCC3)n1	.	11.1	.	12.0	.	.	7.0
Cc1ccc(C)c(NC(=O)c2cccc3c2-c2ccccc2C3=O)c1	/	.	.	.	.	/	/
NC(=O)c1ccccc1N/C=C/C(=O)c1ccc(Cl)cc1	.	6.7	.	.	.	.	.
Cc1ccc2cn[nH]c2c1N	.	6.9	.	.	.	.	.
O=C(N/N=C/c1cc2ccccc2[nH]1)c1ccccc1Cl	.	6.6	.	.	.	.	.
COc1ccc(N2C(=O)C3CC(C)=C(C)CC3C2=O)c(OC)c1 (stereo not drawn)	.	.	.	.	.	/	/
NS(=O)(=O)c1ccc(NC(=O)c2ccc(Cl)c(S(=O)(=O)NCc3ccco3)c2)cc1	.	.	.	.	.	/	/
COc1ccc(C2=NN(S(C)(=O)=O)C(c3ccc4nccnc4c3)C2)cc1 (stereo not drawn)	.	8.4	.	.	.	.	.
Clc1nc(-c2ccccn2)nc2scc(-c3ccccc3)c12	.	12	.	14	.	.	6.6
SMILES	DAX1 inh-1	hcDAF-12 act	ssDAF12 agonist	hgDAF12 agonist	DAX1 inh-2	LXR ag	hcDAF12 ag
COc1ccc(Cc2c(-c3ccc(C)cc3)nc3cc(C)c(Br)c(C)n23)c(C)c1	/	11	2.1	11	.	.	6.1
S=C(Nc1ccccc1Cl)OCCN1CCCC12CCC(c1ccccc1)CC2 (stereo not drawn)	/	.	.	.	/	/	/
COc1ccc(/C=C/c2nc3ccccc3n2C)cc1	.	.	.	.	.	/	/
Cc1ccc(NC(=O)c2sc(N)nc2C)cc1	.	6.9	.	11	.	.	.
CC(C)(C)c1ccc(-c2nnc(SCC(=O)c3ccc([N+](=O)[O-])cc3)n2-c2ccc(Cl)cc2)cc1	/	.	.	.	.	/	/
Cc1ccccc1C(=O)N[C@H](C(=O)N1CCC[C@H]1C(=O)NCCc1ccccc1Cl)c1ccccc1	/	.	.	.	.	/	/
Clc1cccc(Cc2c(-c3cccc(Cl)c3)nc3ccc(Br)cn23)c1	/	.	.	.	.	/	/
Brc1ccc(-c2nc(-c3ccccn3)no2)o1	.	8.0	.	.	.	.	10.8
O=C(NCCC1=CCCCC1)C1CCN(S(=O)(=O)c2ccccc2[N+](=O)[O-])CC1	/	.	.	.	.	/	/
COc1cccc(OCc2ccc(Cl)cc2)c1C#N	4.8	8.4	1.7	12.3	.	.	7.3
O=C(O)C(=O)/C(=C\c1cccc(Cl)c1)c1ccc2ccccc2n1	.	14	2.1	11	3.8	.	8.6
Cc1nc2cc[nH]n2c(=O)c1CCc1ccccc1	/	.	.	.	.	/	/
Cc1ccc(S(=O)(=O)N2CN(CC3CCCO3)c3nc4ccccc4nc32)c(C)c1 (stereo not drawn)	.	8.1	.	.	.	.	.
CCOC(=O)CCCNC(=O)OCCCN1CCC2(CCC(c3ccccc3)CC2)C1=O (stereo not drawn)	/	.	.	.	.	/	/
CCCCNC(=O)O[C@H]1CC[C@@]23CCCN2C(=O)CCC[C@H]3C1	/	.	.	.	/	/	/
Clc1ccc(-c2nc3ccccn3c2CN2CCCCC2)cc1	.	.	.	.	.	/	/
COc1ccccc1Cc1c(-c2ccc(F)cc2)nc2cc(C)c(Br)c(C)n12	/	8.6	1.1	.	.	.	6.7
Cc1c(C(=O)NC2CCCCC2)oc2ccc(F)cc12	.	18	.	10	.	.	8.3
Nc1c2ccccc2nc2ccccc12	.	13.5	2.6	.	.	.	25.1
CN1CC=C(c2ccc(C(F)(F)F)cc2)N(c2ccc(Br)cc2)C1=O	/	.	.	.	.	/	/
O=c1[nH]cnc2nn(C3OC(CO)C(O)C3O)nc12 (stereo not drawn)	/	.	.	.	.	/	/
FC(F)(F)c1nc2cc3nc4ccccc4[nH]c3cc2n1	.	7.6	.	.	.	.	.
CCN(CC)c1ccc(/C=N/NC(=O)c2ccc3c(c2)OCCO3)cc1	.	.	.	.	.	/	/
COC(=O)c1cn(-c2nc3ccccc3s2)nn1	/	7.8	.	.	.	.	.
CC1=Nc2ccccc2N=C(NC(=O)CN2CCN(c3ccccc3)CC2)C1c1ccccc1 (stereo not drawn)	.	.	.	.	.	/	/
CCCCCCCCN1C(=O)[C@@H](CC(=O)N2CCCC2)C[C@@]2(C(=O)OC)C1=C[C@H](C1CCCC1)O[C@@H]2C	/	.	.	.	.	/	/
c1ccc2c(c1)CCCN2Cc1nnc2n1CCCCC2	.	7.7	1.0	.	.	.	.
CS(=O)(=O)N1C[C@]2(c3ccccc3)CC1Cc1ccccc12	/	.	.	.	/	/	/
CC(C)c1cc(C(=O)N(C2CCCCC2)C2CCCCC2)no1	/	.	.	.	.	/	/
